Results filed as inconclusive are left out. A call without a number means that no potency is given here. Activity calls are given as the source filed them. Calls follow the shape of the dose curve; as a rule, active = well fitted inhibition curve with a large enough effect in the signal ratio in the repeat runs (not every such curve was filed as active); inconclusive = weak or mixed curves, or effect the other way; inactive = no such curve, though single readings can be large or run the other way; the % refers to the signal ratio.
What follows are molecules tested against Bile acid receptor (Homo sapiens) (UniProt Q96RI1) (assay: qHTS assay to identify small molecule antagonists of the farnesoid-X-receptor (FXR) signaling pathway (AID 743217)). Settings: HEK293T FXR-UAS-bla, beta-lactamase ratio, CDCA-stimulated, 16 h; series mostly up to 62.6 µM.
Bile acid receptor (Homo sapiens), sequence (Q96RI1 whole entry, looked up): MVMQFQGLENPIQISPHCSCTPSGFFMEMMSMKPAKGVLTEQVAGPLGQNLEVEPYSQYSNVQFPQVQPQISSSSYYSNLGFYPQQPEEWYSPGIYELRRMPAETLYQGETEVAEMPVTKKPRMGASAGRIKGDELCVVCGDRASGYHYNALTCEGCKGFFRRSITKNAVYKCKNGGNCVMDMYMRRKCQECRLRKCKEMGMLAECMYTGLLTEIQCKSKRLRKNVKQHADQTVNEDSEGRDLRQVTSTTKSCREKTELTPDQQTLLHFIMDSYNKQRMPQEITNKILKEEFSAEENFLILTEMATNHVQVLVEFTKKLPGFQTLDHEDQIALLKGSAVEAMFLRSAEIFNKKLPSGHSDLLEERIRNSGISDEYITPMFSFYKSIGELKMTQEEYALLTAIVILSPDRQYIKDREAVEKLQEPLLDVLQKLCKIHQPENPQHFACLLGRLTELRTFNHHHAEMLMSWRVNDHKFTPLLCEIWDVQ
Text: U.S. Tox21 Program National Center for Advancing Translational Sciences [NCATS] NIH Chemical Genomics Center [NCGC] U.S. Environmental Protection Agency [EPA] National Institutes of Environmental Health Sciences [NIEHS] National Toxicology Program [NTP] U.S. Food and Drug Administration [FDA] Tox21 Assay Overview: The farnesoid-X-receptor (FXR), a nuclear hormone receptor, is highly expressed in liver, intestine, kidney and adrenal cortex. Natural ligands of FXR are the bile acids (Cholic acid, Chenodeoxy cholic acid etc). FXR is an important regulator of diverse metabolic pathways, including the bile acid homeostasis, lipid and glucose metabolisms. FXR regulates the expression of target genes by binding either as a monomer or as a heterodimer with the retinoid X receptor (RXR). Numerous studies have reported that FXR exerts protective function during cholestasis, diabetes, liver regeneration, and cancer. To identify compounds that inhibit FXR signaling, GeneBLAzer FXR-UAS-bla HEK 293T cell line (Invitrogen, Carlsbad, CA) containing a beta-lactamase reporter gene under the control of a UAS response element was used to screen the Tox21 10K compound library.
Tox21 Assay Protocol Summary: FXR-bla cells were dispensed at 5000 cells/5uL/well in 1536-well black wall/clear bottom plates using a Multidrop Combi (Thermo Fisher Scientific, Waltham, MA) dispenser. After the assay plates were incubated at 37C and 5% CO2 for 5 h, 23 nL of compounds dissolved in DMSO, positive controls or DMSO only was transferred to the assay plate by a Pintool station (Kalypsys, San Diego, CA), followed by addition of 1 uL Chenodeoxycholic acid (50 uM, final concentration in the wells). The assay plates were incubated at 37C for 16 h. After 1 uL of LiveBLAzerTM B/G FRET substrate was added using a Bioraptr Flying Reagent Dispenser (FRD) workstation (Beckman Coulter, Indianapolis, IN), the plates were incubated at room temperature for 2 h, and fluorescence intensity was measured by an Envision plate reader (PerkinElmer, Shelton, CT).
With CCC(=O)/C=C/C1C(C)=CCCC1(C)C (stereo not given) the Potency was “inactive”. Cc1scc2c1N(C(=O)CN1CCN(C)CC1)c1ccccc1NC2=O was tested, and the Potency was “inactive”. With Nc1cc(S(=O)(=O)O)cc2cc(S(=O)(=O)O)cc(O)c12 the Potency was “inactive”. For C=CC(=O)OCCCCCCOC(=O)C=C, the Potency was “inactive”. For CCCCCCCCCCCC[N+](C)(C)C, the Potency was “inactive”. NC(N)=Nc1nc(CSCC/C(N)=N/S(N)(=O)=O)cs1 was tested, and the Potency was “inactive”. c1ccc2c(c1)CCCC2C1=NCCN1 (stereo not given) was tested, and the Potency was “inactive”. O=S(=O)(O)c1ccc2nc(-c3ccccc3)[nH]c2c1 was tested, and the Potency was “inactive”. Cc1ccnc2c1NC(=O)c1cccnc1N2C1CC1 was tested, and the Potency was “inactive”. For CCCCN(CCO)CCCC, the Potency was “inactive”. In the case of Cc1cccc(O)c1C, the Potency is reported as “inactive”. c1cnc2cc3c(cc2n1)C1CNCC3C1 was tested, and the Potency was “inactive”. With CCCCCCCCCCCCc1ccccc1O the Potency was 49 µM (active). c1ccc2cc3c(ccc4ccccc43)cc2c1 was tested, and the Potency was “inactive”. For COc1ccc(Cc2cnc(N)nc2N)cc1OC, the Potency was “inactive”. For CN1C(=O)c2ccc([N+](=O)[O-])cc2C1=O, the Potency was “inactive”. For CNC1(C)C2CCC(C2)C1(C)C (stereo not given), the Potency was “inactive”. In the case of CCN(CC)CCOc1ccc(/C(=C(\Cl)c2ccccc2)c2ccccc2)cc1, the Potency is reported as “inactive”. For CC(=O)N[C@@H](CS)C(=O)O, the Potency was “inactive”. CCOc1ccccc1C(N)=O was tested, and the Potency was “inactive”. In the case of COC(c1ccccc1)(c1ccccc1)[C@H](Oc1nc(C)cc(C)n1)C(=O)O, the Potency is reported as “inactive”. For CC(=O)O[C@]1(C(C)=O)CC[C@H]2[C@@H]3C[C@H](C)C4=CC(=O)CC[C@]4(C)[C@H]3CC[C@@]21C, the Potency was “inactive”. For O=C(O)Cn1cnnn1, the Potency was “inactive”. With Nc1nc2ccccc2[nH]1 the Potency was “inactive”. With CC1COc2c(N3CCN(C)CC3)c(F)cc3c(=O)c(C(=O)O)cn1c23 (stereo not given) the Potency was “inactive”. In the case of N[C@@H]1CONC1=O, the Potency is reported as “inactive”. With CC(=O)CC(=O)Nc1ccc2[nH]c(=O)[nH]c2c1 the Potency was “inactive”. With Cc1cc(C(C)(C)C)c(O)c(C(C)(C)C)c1 the Potency was “inactive”. In the case of O=C(OCc1ccccc1)c1ccc(O)cc1, the Potency is reported as “inactive”. In the case of NCCCCCC(=O)O, the Potency is reported as “inactive”. Nc1ccc(O)cc1 was tested, and the Potency was “inactive”. In the case of CC1COC(=O)O1 (stereo not given), the Potency is reported as “inactive”. In the case of CC(=O)C1=C(C)[C@@H]2C[C@@]3(C1)[C@H](C)CC[C@H]3C2(C)C, the Potency is reported as “inactive”. With CC(=O)OCCOCCOCCOC(C)=O the Potency was “inactive”. Cc1ccc(S(=O)(=O)Oc2ccc(N=Nc3ccc(-c4ccc(N=Nc5c(O)ccc6cc(S(=O)(=O)O)cc(S(=O)(=O)O)c56)c(C)c4)cc3C)cc2)cc1 was tested, and the Potency was “inactive”. For CC(C)C(=O)c1c(C(C)C)nn2ccccc12, the Potency was “inactive”. In the case of O=C1CC2(CCCC2)CC(=O)N1CCCCN1CCN(c2ncccn2)CC1, the Potency is reported as “inactive”. For CCC[C@H](N[C@@H](C)C(=O)N1[C@H](C(=O)O)C[C@@H]2CCCC[C@@H]21)C(=O)OCC, the Potency was “inactive”. With CC(C)(C)NCC(O)COc1ccccc1OCC1CCCO1 (stereo not given) the Potency was “inactive”. In the case of CCC(C)(Oc1ccc(C2(c3ccc(OC(C)(CC)C(=O)O)cc3)CCCCC2)cc1)C(=O)O (stereo not given), the Potency is reported as “inactive”.

Reference: PubChem BioAssay (Tox21)
Potency is read from the fitted curve at half-maximal effect.
